The results in this text go back to PubChem BioAssay (NCATS).

Records with an inconclusive call do not appear. Values without a mark were called inactive. Active and inactive are the calls of the source. Calls come from the whole dose curve; as a rule, active = well fitted cell-killing curve with a large enough effect; inconclusive = small, poorly fitted or top-dose-only effect, or effect the other way; inactive = flat fitted curve, though single readings scatter.

Common to all, as to assay: Primary qHTS to identify gynecologic anti-cancer compounds using libraries of approved drugs and bioactive compounds (AID 1345084); note: nearly all actives have a fitted effect of over 55% in size
For orientation: qHTS replaces the single test concentration by a dilution series.

One assay concerns C33A. The settings on record: Gynecologic cancer cell panel viability, ATPlite luminescence, 48 h; series mostly up to 57.5 µM. The method in brief:
(§1)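 48 h compound exposure at 37 C, 5% CO2; five-point qHTS. ATPlite luminescence readout of cell ATP.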
(In general: ATP-based viability assays read luminescence as a measure of living cells.)

The test system of another assay is CAOV3. The following applies: Gynecologic cancer cell panel viability, ATPlite luminescence, 48 h; series mostly up to 57.5 µM. The method in brief:
as §1

Another assay has as its system CASKI. The following applies: Gynecologic cancer cell panel viability, ATPlite luminescence, 48 h; series mostly up to 57.5 µM. A digest of the protocol: as §1
The test system of another assay is Es-2. The following applies: Gynecologic cancer cell panel viability, ATPlite luminescence, 48 h; series mostly up to 57.5 µM. A digest of the protocol: as §1
Another assay has as its system HeLa. The settings on record: Gynecologic cancer cell panel viability, ATPlite luminescence, 48 h; series mostly up to 57.5 µM. A digest of the protocol: as §1
A further assay concerns Hek293T. The following applies: Gynecologic cancer cell panel viability, ATPlite luminescence, 48 h, control line for the selectivity index; series mostly up to 57.5 µM. The method in brief: as §1
A further assay relates to JEG-3. The settings on record: Gynecologic cancer cell panel viability, ATPlite luminescence, 48 h; series mostly up to 57.5 µM. A digest of the protocol:
as §1

The subject of another assay is OV90. The following applies: Gynecologic cancer cell panel viability, ATPlite luminescence, 48 h; series mostly up to 57.5 µM. A digest of the protocol: as §1
A further assay concerns Tov-21-G. The settings on record: Gynecologic cancer cell panel viability, ATPlite luminescence, 48 h; series mostly up to 57.5 µM. A digest of the protocol:
as §1

The next assay deals with Tov112D. The settings on record: Gynecologic cancer cell panel viability, ATPlite luminescence, 48 h; series mostly up to 57.5 µM. A digest of the protocol:
as §1

Another assay deals with SKOV3. The settings on record: Gynecologic cancer cell panel viability, ATPlite luminescence, 48 h; series mostly up to 57.5 µM. A digest of the protocol:
as §1

In a further assay the test system is PA-1. The following applies: Gynecologic cancer cell panel viability, ATPlite luminescence, 48 h; series mostly up to 57.5 µM. The method in brief:
as §1
Potency is the fitted concentration of half-maximal effect.

Consider `C=C1CCC2C(C)(C)C(O)CCC2(C)C1CCC(C)CCOC(C)=O` (configuration not stated), for which the Potency entry in the assay with C33A, in the assay with CAOV3, in the assay on CASKI, with Es-2, in the assay with HeLa and in the assay with Hek293T was “inactive” in each case. Moreover, the Potency result in the assay with JEG-3, with OV90, in the assay with Tov-21-G and with Tov112D was “inactive” each time.

`CC1CCC23COC(=O)C2=CC(O)CC3C1(C)CCC1=CC(O)OC1=O` (configuration not stated): the Potency entry in the assay on C33A, in the assay with CAOV3, in the assay on CASKI, in the assay with Es-2, in the assay on HeLa and with Hek293T was “inactive” throughout. Further, the Potency entry with JEG-3, in the assay on OV90, in the assay on Tov-21-G and in the assay on Tov112D was “inactive” throughout.

With `CC(=O)N1CCN(Cc2ccc([C@H](C)Nc3nccc(N4C(=O)OC[C@@H]4C(C)C)n3)cc2)CC1`, the Potency entry in the assay with C33A, in the assay with CAOV3, in the assay on CASKI, with Es-2, in the assay with HeLa and in the assay with Hek293T was “inactive” in each case. Moreover, the Potency entry in the assay with OV90, in the assay with SKOV3, in the assay on Tov-21-G and with Tov112D was “inactive” throughout.

With `Cc1cc(N2CCN([C@@H]3CN[C@H](C(=O)N4CCSC4)C3)CC2)n(-c2ccccc2)n1`, the Potency result in the assay on C33A, with CAOV3, in the assay with CASKI, with Es-2, in the assay on HeLa and in the assay with Hek293T was “inactive” throughout. The Potency entry in the assay on OV90, in the assay on Tov-21-G and in the assay on Tov112D was “inactive” in each case.

With `O=C(c1cc2c(cc1F)OC(c1ccc(F)cc1)(c1ccc(Cl)cc1Cl)O2)N1CCOCC1` (configuration not stated), the Potency entry in the assay on C33A, in the assay with CAOV3, in the assay with CASKI, in the assay on Es-2, with HeLa and in the assay on Hek293T was “inactive” each time. Besides, the Potency entry in the assay with JEG-3, with PA-1, with Tov-21-G and in the assay with Tov112D was “inactive” in each case.

For `N[C@H]1Cc2ccccc2N(O)C1=O`, the Potency entry with C33A, in the assay with CAOV3, in the assay with CASKI, in the assay on Es-2, in the assay on HeLa and with Hek293T was “inactive” throughout. For the same compound, the Potency entry in the assay on JEG-3, with PA-1, in the assay on SKOV3, with Tov-21-G and in the assay with Tov112D was “inactive” throughout.

As to `C/C=C/c1ccc2oc(-c3ccc(O)c(OC)c3)c(C)c2c1`, the Potency entry with C33A, in the assay on CAOV3, in the assay on CASKI, in the assay on Es-2, in the assay with HeLa and with Hek293T was “inactive” in each case. In addition, the Potency entry in the assay with JEG-3, in the assay with Tov-21-G and with Tov112D was “inactive” in each case. For the same compound, in the assay with OV90, the Potency is 20 µM (active).

Turning to `N#Cc1ccc(C(=O)N2CCC3(CC2)N=C(N)c2c(F)ccc(F)c2N3)cn1`, the Potency entry in the assay on C33A, in the assay with CAOV3, in the assay with CASKI, in the assay on Es-2, in the assay with HeLa and in the assay on Hek293T was “inactive” in each case. Also, the Potency entry in the assay on JEG-3, in the assay on OV90, in the assay with Tov-21-G and in the assay on Tov112D was “inactive” in each case.

On to `COC(=O)c1ccnc(-c2cc(C(=O)NCCc3ccccc3)ccn2)c1`, for which the Potency result in the assay on C33A, in the assay with CAOV3, in the assay with CASKI, in the assay with Es-2, in the assay on HeLa and in the assay on Hek293T was “inactive” throughout. The Potency result in the assay on OV90, in the assay on PA-1, in the assay on SKOV3, in the assay with Tov-21-G and in the assay on Tov112D was “inactive” each time.

For `COc1cc(O)cc(/C=C/c2ccc(O[C@@H]3O[C@H](CO)[C@@H](O)[C@H](O)[C@H]3O)cc2)c1`, the Potency entry with C33A, in the assay with CAOV3, with CASKI, with Es-2, in the assay with HeLa and with Hek293T was “inactive” each time. For the same compound, the Potency result with OV90, in the assay on PA-1 and in the assay with Tov112D was “inactive” in each case.

`COc1cc(Nc2nc3c(s2)CCCC3c2ccc(F)cc2)ccc1-n1cnc(C)c1` (configuration not stated): the Potency result with C33A, in the assay with CAOV3, in the assay on CASKI, in the assay on Es-2, in the assay with HeLa and with Hek293T was “inactive” each time. The Potency entry with JEG-3, in the assay on PA-1, in the assay with Tov-21-G and in the assay on Tov112D was “inactive” throughout.

On to `CC(C)[N+]1(C)C2CCC1CC(OC(=O)C(CO)c1ccccc1)C2` (configuration not stated), for which the Potency entry with C33A, with CAOV3, in the assay on CASKI, in the assay with Es-2, in the assay on HeLa and in the assay on Hek293T was “inactive” each time. Further, the Potency entry with JEG-3, with OV90, in the assay on Tov-21-G and in the assay on Tov112D was “inactive” each time.

As for `O=C(CC1C(=O)Nc2ccccc21)OC[C@H]1O[C@@H](OCCc2ccc(O)cc2)[C@H](O)[C@@H](O)[C@@H]1O` (some centres not stated), the Potency result in the assay with C33A, with CAOV3, with CASKI, in the assay with Es-2, with HeLa and in the assay with Hek293T was “inactive” in each case. For the same compound, the Potency result in the assay on JEG-3, in the assay with OV90, with Tov-21-G and with Tov112D was “inactive” each time.

With `O=C1CCC=CC1(O)C(=O)OCc1ccccc1O[C@@H]1O[C@H](CO)[C@@H](O)[C@H](O)[C@H]1O` (some centres not stated), the Potency result with C33A, in the assay on CAOV3, with CASKI, in the assay on Es-2, with HeLa and with Hek293T was “inactive” throughout. For the same compound, the Potency entry in the assay on OV90, in the assay with SKOV3, in the assay with Tov-21-G and in the assay with Tov112D was “inactive” throughout.

Regarding `CC(Cc1cc2c(c(C(N)=O)c1)N(CCCO)CC2)NCCOc1ccccc1OCC(F)(F)F` (configuration not stated), the Potency entry in the assay with C33A, in the assay with CAOV3, in the assay with CASKI, in the assay on Es-2, with HeLa and in the assay on Hek293T was “inactive” throughout. Further, the Potency entry in the assay with OV90, in the assay with PA-1, in the assay with SKOV3, with Tov-21-G and in the assay on Tov112D was “inactive” in each case.

As for `C=C(CCC1=C(C)[C@H]2[C@H](CC3[C@@H]4CC=C5C[C@@H](O)C[C@@H](O)[C@]5(C)C4[C@H](O)C[C@@]32C)O1)CO[C@@H]1O[C@H](CO)[C@@H](O)[C@H](O)[C@H]1O` (some centres not stated), the Potency was 1.26 µM (active) in the assay on C33A; 3.55 µM (active) with CAOV3; 3.16 µM (active) in the assay on CASKI; 3.16 µM (active) with Es-2; 3.16 µM (active) with HeLa; 3.16 µM (active) with Hek293T. Further, the Potency in the assay on PA-1 is 3.16 µM (active); in the assay on SKOV3, 2.82 µM (active); in the assay on Tov-21-G, 2.51 µM (active); in the assay on Tov112D, 1.12 µM (active).

Take `CC(C)CNCc1ccc(-c2ccccc2S(=O)(=O)N2CCCC2)cc1`: the Potency result in the assay on C33A, in the assay on CAOV3, in the assay with CASKI, with Es-2, in the assay with HeLa and in the assay with Hek293T was “inactive” in each case. The Potency entry with JEG-3, in the assay on PA-1, with SKOV3, in the assay on Tov-21-G and in the assay with Tov112D was “inactive” each time.
